Source: PubChem (several laboratories)
DAGLB inhibitor = blocks human DAGLB lipase activity | HEK293T DAGLB membrane lysate, EnzChek fluorogenic substrate | inhibition, % at 5.17 µM | 0.059% of 340,000 active | AID 504411; in the data active means inhibition above about 34%;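 further: 0% = enzyme with vehicle and 100% = wells lacking enzyme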
ARNT-TACC3 inh = disruptors of human ARNT/TACC3 interaction; 0.66% of 390,000 active; AlphaScreen His-ARNT PAS-B/GST-TACC3 binding, luminescence; TACC3 fragment carries E629A point mutation; Q9Y6A5; inhibition, % at 9.99 µM;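 active means mean inhibition of replicates at least 50% and at least half of replicates each reaching 50%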;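 further: 0% = complete ARNT plus TACC3 wells and 100% = ARNT alone without TACC3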
Neddyl block = inhibitors of human cullin neddylation | P61081+Q13564 | TR-FRET cullin neddylation, biochemical | inhibition, % at 25 µM | 0.58% of 360,000 active; in the data active means inhibition above about 36%
sPLA2-III inh = Blocks human group III sPLA2 activity; AID 743126; QFRET BODIPY PC-A2 liposome hydrolysis, fluorescence; inhibition, % at 12.2 µM; 0.56% of 370,000 active; Q9NZ20;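 active means inhibition above mean plus 3 SD of compounds lying within the high and low control bounds, cut at about 19% in these data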;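 further: 0% = median of test compound wells and 100% = no enzyme DMSO wells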
Target sequence (Q9NZ20 whole entry, looked up): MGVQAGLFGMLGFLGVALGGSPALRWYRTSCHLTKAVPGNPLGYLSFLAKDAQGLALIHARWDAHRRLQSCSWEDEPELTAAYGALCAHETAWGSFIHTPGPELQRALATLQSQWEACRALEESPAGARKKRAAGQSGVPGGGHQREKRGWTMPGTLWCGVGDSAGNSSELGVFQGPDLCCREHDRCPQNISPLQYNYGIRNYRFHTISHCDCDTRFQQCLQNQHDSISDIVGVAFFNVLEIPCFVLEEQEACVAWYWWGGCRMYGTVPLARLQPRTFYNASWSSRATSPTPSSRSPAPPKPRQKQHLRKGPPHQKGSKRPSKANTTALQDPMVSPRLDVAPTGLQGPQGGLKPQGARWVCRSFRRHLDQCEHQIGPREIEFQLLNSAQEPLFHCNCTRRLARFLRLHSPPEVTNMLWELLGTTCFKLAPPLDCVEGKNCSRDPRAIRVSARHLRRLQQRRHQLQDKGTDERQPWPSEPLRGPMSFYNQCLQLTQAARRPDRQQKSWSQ
NadD inh = NadD (S. aureus) enzyme inhibition; inhibition, % at 20 µM; AID 602399; purified NadD enzyme, colorimetric absorbance read-out; 0.78% of 360,000 active; in the data active means inhibition above about 26%
Neddyl inh conf = cullin neddylation inhibition, confirmation | shares compounds with Neddyl block | TR-FRET cullin neddylation biochemical assay | calls only at 25 µM | 13% of 1,800 active; in the data active means inhibition above about 40%;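 further: neddylation substrate is the cullin 1 ring ligase complex with SKP2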
sPLA2 confirm = human GIII-sPLA2 inhibition, confirmation. shares compounds with sPLA2-III inh. recombinant hGIII-sPLA2, BODIPY PC-A2 QFRET fluorescence. inhibition, % at 12.2 µM. 34% of 2,000 active. AID 743280;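 active means mean inhibition across triplicates above the hit cutoff set in the earlier primary screen, cut at about 19% in these data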;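 further: 0% = enzyme with DMSO and 100% = DMSO wells lacking enzyme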
BODIPY interf = 535nm fluorescence interference, HGIII-sPLA2 counter-screen; BODIPY FL product fluorescence interference, QFRET; shares compounds with sPLA2-III inh; 8.5% of 2,000 active; AID 743282; inhibition, % at 12.2 µM;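 active means average inhibition above the solvent-only control mean plus 3 SD, cut at about 6% in these data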;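 further: 0% = DMSO with substrate plus product and 100% = DMSO with substrate alone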
Active calls of the source: *; i = inactive; / = no result given. Only some compounds are listed: those with a hit (about 2% of all), similar ones and a draw of the others.

SMILES | DAGLB inhibitor | ARNT-TACC3 inh | Neddyl block | sPLA2-III inh | NadD inh | Neddyl inh conf | others
CCCNC(=O)[C@@H]1[C@@H](CO)[C@@H]2Cn3c(cccc3=O)[C@H]1N2CCC | / | -6 | / | / | / | /
O=C(c1ccc2c3c(cccc13)CC2)C1CCCN(Cc2ncc[nH]2)C1 (stereo not given) | 1 | 21 | 50* | -4 | 5 | i
O=C1NC(=S)NC(=O)C1=Cc1c(Cl)cccc1Cl | -3 | 0 | 7 | -1 | 10 | /
CN(C)C(=O)[C@H]1[C@H](CO)[C@H]2Cn3c(cccc3=O)[C@@H]1N2CC1CC1 | / | 10 | / | / | / | /
Nc1ccc(-c2ccc(N)cc2)cc1 | 3 | 3 | 13 | 19* | 0 | / | sPLA2 confirm=17;BODIPY interf=-4
CC=Cc1ccc2n(c1=O)C[C@@H]1[C@@H](CO)[C@H](C(=O)OC)[C@H]2N1CC1CCCCC1 (mixture of isomers) | / | -14 | / | / | / | /
CC/C(=N\NC(=O)c1ccccc1)c1c(O)n(Cc2ccccc2)c(=O)[nH]c1=O | / | / | 39* | -9 | -3 | i
O=C(C[N+]12CCC(CC1)C(OC(=O)c1ccccc1)C2)c1ccc([N+](=O)[O-])cc1 (stereo not given) | -4 | -2 | -33 | 22* | 2 | / | sPLA2 confirm=13;BODIPY interf=-21
CCCCCn1c(=O)c(C(=O)Nc2ccccc2)c(O)c2ccccc21 | 2 | 2 | 4 | 3 | 3 | /
CCOP(=O)(OCC)C1(C(=O)O)CCCC1 | -2 | -3 | -8 | 24* | -7 | / | sPLA2 confirm=6;BODIPY interf=-3
CCCNC(=O)N1[C@@H]2Cn3c(ccc(-c4ccccc4OC)c3=O)[C@H]1[C@@H](C(=O)O)[C@@H]2CO | / | -5 | / | / | / | /
O=C(N/N=C/c1c(O)n(CCc2ccccc2)c(=O)[nH]c1=O)c1ccccc1 | / | / | 44* | -3 | 3 | i
CCC(=NCc1ccco1)c1c(O)n(C)c(=O)n(C)c1=O | 2 | 12 | 0 | 20* | -2 | / | sPLA2 confirm=-1;BODIPY interf=-7
CCN(CC)c1ccc(/C=C2\C(=O)NC(=O)N(Cc3ccco3)C2=O)cc1 | 4 | -6 | 0 | 1 | 12 | /
Cc1ccc(CN2C(=O)NC(=O)C3(Cc4c(nc5ccccn5c4=O)N4CCCCCC43)C2=O)cc1 (stereo not given) | 3 | 5 | 44* | -1 | 21 | i
CCOc1ccc(N=Cc2c(O)n(CCc3ccc(OC)c(OC)c3)c(=O)[nH]c2=O)cc1 | 2 | 6 | 41* | 10 | -12 | i
CCC(=NCC1CCCO1)c1c(O)n(Cc2ccccc2)c(=O)[nH]c1=O (stereo not given) | 0 | 32 | -4 | 5 | -1 | /
O=C(C[N+]12CCC(CC1)C(CO)C2)c1ccc([N+](=O)[O-])cc1 (stereo not given) | 3 | 2 | -35 | 4 | 1 | /
c1cnc(N2CCNCC2)nc1 | 1 | -5 | 13 | 13 | 1 | /
CC1CC2(C)C(CCC3C2CCC2(C)C(OP(=O)(N4CC4)N4CC4)CCC32)CC1=O (stereo not given) | 0 | 13 | 7 | 25* | 2 | / | sPLA2 confirm=-1;BODIPY interf=-25
COC(=O)[C@@H]1[C@@H](CO)[C@@H]2Cn3c(ccc(-c4ccncc4)c3=O)[C@H]1N2CCc1ccccc1 | / | -5 | / | / | / | /
c1ccc(Cc2cnc(N3CCNCC3)nc2)cc1 | / | / | / | 25* | / | / | sPLA2 confirm=-5;BODIPY interf=-7
COCCn1cc(C(=O)N2CCC3(CC2)OCCO3)c2c3ccccc3n(C)c2c1=O | -2 | -4 | 39* | -4 | -3 | i
NC(Cc1ccc(O)cc1)C(=O)NN=Cc1ccc(N(CCCl)CCCl)cc1 (stereo not given) | 1 | -3 | 41* | 0 | 14 | i
CC=Cc1ccc2n(c1=O)C[C@H]1[C@H](CO)[C@@H](C(=O)OC)[C@@H]2N1S(=O)(=O)c1cccc(C)c1 (mixture of isomers) | / | -3 | / | / | / | /
CCCCC(=O)N/N=C/c1c(O)n(C2CC2)c(=S)[nH]c1=O | 0 | 1 | 2 | -2 | -4 | /
